Experimental data taken from the supplement of paper PMC10127200.
Where a name gives a salt, the structure may show the parent alone.

What was measured:
Test in all cases: Euclidean distance of Cell Painting phenotypic profile (signed KS, 77 features) to DMSO centroid (dimensionless distance); 5 or 10 uM (library dependent); higher = stronger phenotypic change vs DMSO (phenoactivity)
Conditions in all cases: 48 h
786-O = test system: 786-O
In short: (§1)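 Harmony extracted 77 features from 20X confocal images (9 fields/well) of stained cells, scoring each as a signed Kolmogorov-Smirnov statistic against same-plate vehicle wells. The cells, five cancer lines and a healthy fibroblast line, had received library compounds for 48 h at 10 or 5 uM depending on library, with 0.1% DMSO final. Phenoactivity is the Euclidean distance from each plate-position-corrected, correlation-weighted, top-dose replicate-averaged profile to the median vehicle profile.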

A549 = test system: A549
In short: as §1

FB = test system: FB
In short: as §1

HEPG2 = test system: HEPG2
In short: as §1

OVCAR4 = test system: OVCAR4
In short: as §1

SMILES	Euclidean distance (786-O)	Euclidean distance (A549)	Euclidean distance (FB)	Euclidean distance (HEPG2)	Euclidean distance (OVCAR4)
CC(C)(C)NC[C@H](O)COc1nsnc1N1CCOCC1 [Timolol Maleate]	1.22	0.771	0.609	0.591	1.76
CCN(CC)C(=O)c1cccnc1 [Nikethamide]	1.44	1.13	1.17	0.66	1.38
CC(=O)[C@H]1CC[C@H]2[C@@H]3CCC4=CC(=O)CC[C@]4(C)[C@H]3CC[C@]12C [Progesterone]	0.734	0.774	0.883	0.863	0.832
Cc1c(C)c2c(c(C)c1O)CC[C@@](C)(CCC[C@H](C)CCC[C@H](C)CCCC(C)C)O2 [Vitamin E]	0.972	1.04	0.892	0.644	1.43
Nc1ccc(S(=O)(=O)Nc2ccccn2)cc1 [Sulfapyridine]	0.73	1.12	0.894	0.884	1.27
CNC(=O)c1ccc(Nc2ncc(C(F)(F)F)c(NCc3nccnc3N(C)S(C)(=O)=O)n2)cc1	1.58	1.6	2.06	0.842	1.85
CCOC(=O)c1ncn2c1CN(C)C(=O)c1cc(F)ccc1-2 [Flumazenil]	1.08	0.73	1.11	0.383	0.959
Cc1cc2c(s1)Nc1ccccc1N=C2N1CCN(C)CC1 [Olanzapine]	1.03	1.01	1.48	0.621	1.61
Cc1cc2c(C(N)=O)cccc2n1-c1nc2c(c(NCc3ccccc3)n1)COCC2	6.05	2.9	7.18	4.68	3.98
NC(=O)c1nc(F)cnc1O [Favipiravir (T-705)]	0.685	0.513	0.835	0.762	0.894
CCOC(=O)C1=C(C)NC(C)=C(C(=O)OC)C1c1cccc(Cl)c1Cl (stereo not given) [Felodipine]	1.02	1.19	0.651	0.85	0.942
Cc1ccccc1C(OCCN(C)C)c1ccccc1 (stereo not given) [Orphenadrine Hydrochloride]	0.905	1.11	0.736	0.938	1.08
CC1(C)[C@H](C(=O)O)N2C(=O)C[C@H]2S1(=O)=O [Sulbactam sodium]	0.743	0.526	0.933	0.675	0.666
C=CCc1ccc(O)c(-c2cc(CC=C)ccc2O)c1 [Magnolol]	1.13	0.915	0.817	0.94	1.17
O=c1c(-c2ccc(O)cc2)coc2cc(O[C@@H]3O[C@H](CO)[C@@H](O)[C@H](O)[C@H]3O)ccc12 [Daidzin]	0.57	0.784	0.914	0.745	1.17
COc1ccc([C@@H]2Sc3ccccc3N(CCN(C)C)C(=O)[C@@H]2OC(C)=O)cc1 [Diltiazem HCl]	0.663	1.04	0.788	0.773	0.53
C[C@@H]1C[C@H]2[C@@H]3CCC4=CC(=O)C=C[C@]4(C)[C@@]3(Cl)[C@@H](O)C[C@]2(C)[C@@]1(OC(=O)c1ccco1)C(=O)CCl [Mometasone furoate]	2.05	1.97	1.79	0.88	2.18
CN1CCC[C@@H]1Cc1c[nH]c2ccc(CCS(=O)(=O)c3ccccc3)cc12 [Eletriptan HBr]	0.938	0.828	1.17	0.778	1.33
Cc1cc(Nc2cc(N)ncn2)c(=O)n2c1C(=O)NC21CCCCC1	0.779	0.866	1.08	0.427	1.18
c1ccc(C2CN3CCSC3=N2)cc1 (stereo not given) [Tetramisole HCl]	1.45	0.708	1.19	1.31	1.25
N#C[C@@H]1C[C@@H]2C[C@@H]2N1C(=O)[C@@H](N)C12CC3CC(CC(O)(C3)C1)C2 [Saxagliptin hydrate]	0.976	0.951	0.817	0.598	1.53
CC(C)[C@H]1C(=O)N[C@@H](CCCN=C(N)N)C(=O)NCC(=O)N[C@@H](CC(=O)O)C(=O)N[C@H](Cc2ccccc2)C(=O)N1C	4.91	2.03	1.25	4.74	2.44
Nc1ccc(S(=O)(=O)Nc2nccs2)cc1 [Sulfathiazole]	0.815	0.811	0.62	0.824	0.818
CCCNC(=O)NS(=O)(=O)c1ccc(Cl)cc1 [Chlorpropamide]	1.01	0.601	0.968	0.632	1.99
C[C@]12C=CC(=O)N[C@@H]1CC[C@@H]1[C@@H]2CC[C@]2(C)[C@@H](C(=O)Nc3cc(C(F)(F)F)ccc3C(F)(F)F)CC[C@@H]12 [Dutasteride]	1.17	1.7	1.03	0.422	1.01

SMILES	Euclidean distance (786-O)	Euclidean distance (A549)	Euclidean distance (FB)	Euclidean distance (HEPG2)	Euclidean distance (OVCAR4)
CCC(C)(Oc1ccc(C2(c3ccc(OC(C)(CC)C(=O)O)cc3)CCCCC2)cc1)C(=O)O (stereo not given) [Clinofibrate]	1.38	0.971	0.938	0.433	1.33
CN1CCc2nc(C(=O)N[C@@H]3C[C@@H](C(=O)N(C)C)CC[C@@H]3NC(=O)C(=O)Nc3ccc(Cl)cn3)sc2C1 [Edoxaban]	1.02	0.603	0.835	0.275	0.602
C[C@]12C=CC(=O)C=C1CC[C@@H]1[C@@H]2C(=O)C[C@@]2(C)[C@H]1CC[C@]2(O)C(=O)CO [Prednisone]	2.09	2.37	2.39	1.49	2.03
CC/C=C\C/C=C\C/C=C\C/C=C\C/C=C\CCCC(=O)O [Eicosapentaenoic Acid]	0.992	1.07	0.941	0.664	1.41
Cc1nnc(C(=O)NC(C)(C)c2nc(C(=O)NCc3ccc(F)cc3)c(O)c(=O)n2C)o1 [Raltegravir (MK-0518)]	1.17	0.695	1.11	0.537	1.35
C[C@@H]1CCC[C@H](C)N1NC(=O)c1ccc(Cl)c(S(N)(=O)=O)c1 [Clopamide]	1.15	1.14	0.969	0.528	1.14
CC(C)(C)[C@@H]1NC(=O)O[C@@H]2CCC[C@H]2OC/C=C/C(F)(F)c2nc3ccccc3nc2O[C@@H]2C[C@@H](C(=O)N[C@]3(C(=O)NS(=O)(=O)C4(C)CC4)C[C@H]3C(F)F)N(C2)C1=O [Glecaprevir]	1.01	1.22	0.806	0.687	0.812
C[C@@H]1C[C@H]2[C@@H]3CCC4=CC(=O)C=C[C@]4(C)[C@@]3(F)[C@@H](O)C[C@]2(C)[C@H]1C(=O)CO [Desoximetasone]	1.28	2.05	1.89	0.967	2.03
Nc1nc2cc(-c3ccc4ncc(C(=O)N5CCOCC5)n4c3)ccc2o1 [Serabelisib (INK-1117.MLN-1117.TAK-117)]	1.02	1.76	2.6	1.39	1.61
CN(CCOc1ccc(NS(C)(=O)=O)cc1)CCc1ccc(NS(C)(=O)=O)cc1 [Dofetilide]	0.968	1.19	1.24	0.609	1.02
COC(=O)C1=C(C#N)NC(C)=C(C(=O)OC(C)C)C1c1cccc([N+](=O)[O-])c1 (stereo not given) [Nilvadipine]	1.2	0.818	1.19	0.907	1.34
C[C@@H](O)[C@H]1C(=O)N2C(C(=O)O)=C(S[C@@H]3CN[C@H](C(=O)Nc4cccc(C(=O)O)c4)C3)[C@H](C)[C@H]12 [Ertapenem sodium]	0.672	0.953	0.956	0.854	0.913
CCOC(=O)N[C@@H]1CC[C@@H]2[C@@H](C1)C[C@H]1C(=O)O[C@H](C)[C@H]1[C@H]2/C=C/c1ccc(-c2cccc(F)c2)cn1 [Vorapaxar]	1.81	1.29	2.37	1.49	1.31
CN1CCN(C(c2ccccc2)c2ccccc2)CC1 [Cyclizine 2HCl]	1.05	0.919	1.58	0.689	1.37
CC1(C)S[C@@H]2[C@H](NC(=O)C(C(=O)O)c3ccccc3)C(=O)N2[C@H]1C(=O)O (stereo not given in full) [Carbenicillin disodium]	1.39	1.07	0.969	0.836	1.76
Cn1ccnc1S [Methimazole]	1.71	1.61	2.81	1.08	2.25
COc1cc(N)cn[n+]1-c1ccccc1 [Amezinium (methylsulfate)]	1.39	0.864	0.801	0.523	1.16
O=C(CCCN1CCC(O)(c2ccc(Cl)cc2)CC1)c1ccc(F)cc1 [Haloperidol]	1.27	0.777	1.09	1.04	1.95
Nc1[nH]cnc2ncnc1-2 [Adenine HCl]	1.09	0.466	1.18	0.46	1.59
Oc1ncnc2[nH]ncc12 [Allopurinol]	1.04	0.955	1.01	0.506	1.21
CCOC(=O)[C@H](CCc1ccccc1)N[C@H]1CCc2ccccc2N(CC(=O)O)C1=O [Benazepril]	0.912	0.486	0.851	0.54	1.04
CC(=O)c1cc2c(o1)C(=O)c1ccccc1C2=O [Napabucasin]	2.96	3.97	3.91	3.62	5.51
CC(C)C(=O)Nc1ccc([N+](=O)[O-])c(C(F)(F)F)c1 [Flutamide]	0.873	0.771	1.09	0.723	1.99
C[C@H](CSC(=O)c1ccccc1)C(=O)N1C[C@@H](Sc2ccccc2)C[C@H]1C(=O)O [Zofenopril calcium]	0.845	0.393	0.787	0.559	0.93
